# About 3,000 (1%) of roughly 290,000 compounds were called active. This is one part of a sample in which actives are shown more often than they occur. No stated cut-off is given here; in the data, active means inhibition mostly above about 36% (no sharp cut-off); inactive means mostly below about 34%.
# Assay: inhibition of NOD1-driven NF-kB reporter – cell-based, luminescence, uHTS, primary screen (AID 1578);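 further: HEK-293T reporter cells stimulated with the NOD1 agonist gamma-tri-DAP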
# Conditions: NOD1-driven NF-kB luciferase reporter cells, at 4 µM, active compounds read high
row,Compound,inhibition
1,Nc1nnc(SCc2c(F)cccc2Cl)s1,-8.2% (inactive)
2,CCN(CC)S(=O)(=O)c1cc(NC(=O)COC(=O)c2ccc(NC(=O)CC#N)cc2)ccc1C,-16.4% (inactive)
3,O=C(NCc1ccccc1)c1ccc2nccnc2c1,2% (inactive)
4,Cc1ccc(C(=O)/C=C/c2ccccc2)o1,-0.9% (inactive)
5,Clc1ccc(-c2nnc(C3CCCCC3)o2)cc1,70.8% (active)
6,Cc1cc2oc(=O)cc(CN3CCOCC3)c2cc1Cl,6.3% (inactive)
7,COc1ccc2nc(C)cc(SCC(=O)NNC(=O)COc3ccccc3)c2c1,9.9% (inactive)
8,COC(=O)CCC(=O)N(C)CC1CCCN(CCc2cccc(C(F)(F)F)c2)C1 (centres undefined),6.2% (inactive)
9,O=C(NCc1ccc2c(c1)OCO2)Nc1ccc([N+](=O)[O-])cc1,-44.5% (inactive)
10,CCOC(=O)C1=C(C)N=C2c3ccccc3C(=O)C2C1c1ccc(Br)cc1 (centres undefined),72.4% (active)
11,O=C(Nc1sc2c(c1C(=O)O)CCCCC2)c1ccccc1,43.3% (inactive)
12,Cc1ccc2nnnc(-c3ccccc3)c2c1,-32.7% (inactive)
13,COc1cccc(NC(=O)Cc2ccc3ccccc3c2)c1,15.2% (inactive)
14,O=C(Nc1ccc(Cl)cc1)Nc1cccc(C(=O)O)c1,67.9% (active)
15,CNc1ccccc1C(=O)OCC(C)=O,-41.6% (inactive)
16,COc1ccc(C(CNC(=O)COc2ccc(C)c(C)c2)N2CCCCC2)cc1 (centres undefined),10.5% (inactive)
17,COc1ccccc1N(CC(=O)Nc1ccccc1C)S(C)(=O)=O,-26.9% (inactive)
18,CCOC(=O)C1CCN(C(=O)CN(c2cc(Cl)ccc2OC)S(=O)(=O)c2ccccc2)CC1,-33.5% (inactive)
19,Cc1cc(C)c2c(N)c(C(=O)Nc3ncc(C)s3)sc2n1,92.5% (active)
20,COCCCNC(=O)CNC(=O)c1cn(-c2ccccc2OC)c(=O)c2ccccc12,-30.6% (inactive)
21,O=C(N/N=C/c1cccs1)c1cc(-c2ccncc2)nc2ccccc12,4.8% (inactive)
22,CCN1CCc2c(OCc3ccc(C)cc3)cccc2C1=O,2.6% (inactive)
23,COc1cc2c3nnc(-c4ccc(F)cc4)c-3cn(Cc3ccc(C)cc3)c2cc1OC,-31.5% (inactive)
24,Cc1ccc(CCNC(=O)C23C[C@H]4C[C@@H](C2)CC(n2nnc(C)n2)(C4)C3)cc1,-3.3% (inactive)
25,CCN(C(=O)COc1ccccc1)c1nnc(-c2cccnc2)s1,-10.9% (inactive)

row,Compound,inhibition
1,O=C(O)CC(NC(=O)C1CCCCC1)c1ccc(OC2CCCC2)cc1 (centres undefined),65.3% (active)
2,CC1CCN(C(=O)c2ccccc2NC(=O)c2cccc(S(=O)(=O)N(C)C)c2)CC1,-46.2% (inactive)
3,Cc1ccc(C(=O)CC2(O)C(=O)N(C)c3ccccc32)s1 (centres undefined),-9.2% (inactive)
4,Cc1nc(Cl)c2c(n1)NC(=O)CO2,0.5% (inactive)
5,COCCn1c(C)cc(C2=NNC(=NC(C)(C)C)SC2)c1C,-27.4% (inactive)
6,O=C1/C(=C/c2ccc(F)cc2)CCC1C1CCCC1 (centres undefined),-42.1% (inactive)
7,Cc1nc(SCc2ccc(O)c([N+](=O)[O-])c2)c([N+](=O)[O-])[nH]1,-13.5% (inactive)
8,COC(=O)[C@@]1(Cc2ccc(F)cc2)[C@@H]2[C@@H](CC(=O)[C@H]2CC(=O)C(=O)N(C)C)CN1C(=O)c1ccccc1,-29.5% (inactive)
9,CCn1cc(CN2CCC(C(=O)Nc3cccc(-c4cscn4)c3)CC2)cn1,-27.3% (inactive)
10,O=C(O)/C=C/c1ccc(-n2ccnc2)cc1,1.1% (inactive)
11,CCN(CC)C(=O)Oc1ccc2ccccc2c1Br,-53.4% (inactive)
12,CCCC(O)(CCC)C(=O)NN(C(=O)CCl)c1cccc(C)c1,75% (active)
13,CN1CCN(C(=O)N2CCNC2=O)CC1,-22% (inactive)
14,O=[N+]([O-])c1ccc(O)c(-c2nc(-c3ccccc3)c(-c3cccs3)[nH]2)c1,80.7% (active)
15,CC(=O)c1cccc(NC(=O)c2ccc3c(Cl)c4c(nc3c2)CCCC4)c1,-3.3% (inactive)
16,Cc1nc(NC(=O)/C=C/c2ccccc2)n[nH]1,51.1% (inactive)
17,CN(Cc1ccccc1)C(=O)c1ccccc1NC(=O)c1ccco1,54.5% (active)
18,O=NN(CCc1ccncc1)c1ccc(OCc2ccccc2)cc1,43.7% (active)
19,COc1ccc(NC(=O)c2ccc(-c3csc(C)n3)cc2)cc1,-5.5% (inactive)
20,CCCCOCCCNC1=NCCCCC1,-5.9% (inactive)
21,O=[N+]([O-])c1ccc(N2CCN(Cc3cccc([N+](=O)[O-])c3)CC2)cc1,11.9% (inactive)
22,Cc1ccc(-c2cc3nc(-c4ccc(Br)cc4)cc(N)n3n2)cc1,-9.8% (inactive)
23,Fc1cccc(/C=N/Nc2ccc3ccccc3n2)c1,2.4% (inactive)
24,Cc1cc(/C=C2\Cc3ccccc3C2=O)c(C)n1-c1ccccc1,63.8% (active)
25,Cc1ccc(-c2ccc(/C=N/n3cnnc3)o2)cc1Cl,-11.3% (inactive)

row,Compound,inhibition
1,Cn1c(CCN2CCN(c3ccccn3)CC2)nc2cc(NC(=O)COc3ccc(Cl)cc3)ccc21,21% (inactive)
2,O=C(Nc1cccc(Cl)c1)Nc1nnc(-c2ccncc2)s1,95.7% (active)
3,COc1ccccc1NC(=S)NCCc1c[nH]c2ccccc12,86% (active)
4,Cc1ccc(OCc2cc(C(=O)NCc3cc(F)ccc3C)no2)cn1,-13.5% (inactive)
5,Cc1ccc(C(=O)NC(=S)NNS(=O)(=O)c2ccc(C)cc2)cc1,-34.4% (inactive)
6,CCCCN1CN(S(=O)(=O)c2ccc(OC)cc2)c2nc3ccccc3nc21,-13.8% (inactive)
7,CCOC(=O)c1cnc2ccc(OCC)cc2c1NCc1ccccc1OC,72.7% (active)
8,COc1ccc(-c2cn[nH]c2-c2ccc(OCc3ccccc3)cc2O)cc1OC,28.5% (inactive)
9,COc1ccc(NC(=O)Cc2c(C)n(C(=O)c3ccc(Cl)cc3)c3ccc(OC)cc23)cc1,-13.3% (inactive)
10,CCn1c(C)cc(/C=C2\NC(=O)N(CC(=O)Nc3cccc(C)c3)C2=O)c1C,9.5% (inactive)
11,O=C(CSCc1ccccc1)Nc1ccc(F)c(F)c1,-34.3% (inactive)
12,CCCCC(=O)N/N=C/c1ccc(Sc2cccc3cccnc23)o1,-12.8% (inactive)
13,COCCNC(=O)c1cc2cc3ccc(OC)cc3nc2o1,4.6% (inactive)
14,CCc1ccc(-n2c(SCC(=O)N3CCC(C(=O)O)CC3)nnc2-c2ccncc2)cc1,-31.9% (inactive)
15,Cn1c(N)c(C(=O)COC(=O)c2ccc(Cl)c(S(=O)(=O)N3CCCC3)c2)c(=O)n(C)c1=O,14.5% (inactive)
16,COCc1cc(C)nc(SCc2ccc([N+](=O)[O-])cc2)c1C#N,9.9% (inactive)
17,C=CCNC(=O)[C@@H]1CSC2c3ccc(OC)c(OC)c3C(=O)N21 (some centres undefined),-8.1% (inactive)
18,CCOC(=O)c1sc(-c2ccc(F)cc2)cc1N,-18.5% (inactive)
19,CCOc1ccc(NS(=O)(=O)c2ccc(NC(=O)C3CC3)cc2)cc1,23.9% (inactive)
20,O=C(c1ccc2nc(Cc3cccc(Cl)c3)oc2c1)N1CCC[C@H]1CO,-34% (inactive)
21,Cc1nn(-c2ccccc2)c(C)c1C(=O)OCC(=O)N1CCN(S(=O)(=O)c2ccccc2)CC1,-0.7% (inactive)
22,COc1ccc(-c2nc(CSCC(=O)NC3CCN(Cc4ccccc4)CC3)c(C)o2)cc1OC,-11.6% (inactive)
23,O=C(NCc1nnc(SCC(=O)N2CCCC2)o1)c1ccccc1,-0.1% (inactive)
24,CC1CCc2nc3ccccc3c(C(=O)OCC(=O)N(C)C3CCS(=O)(=O)C3)c2C1 (centres undefined),-19.9% (inactive)
25,CCOc1ccc(N(CC(=O)N2CCCCC2)S(=O)(=O)c2ccc(Cl)cc2)cc1,5.7% (inactive)

row,Compound,inhibition
1,CCN(CC)c1ccc(C(=O)NC(=S)N2CCN(Cc3ccc4c(c3)OCO4)CC2)cc1,-0.4% (inactive)
2,CCN(Cc1ccncc1)Cc1nc(CC2CC2)no1,-8.9% (inactive)
3,Cc1ccc(C(C(=O)NC2CCCC2)N(C(=O)Cc2cccs2)c2ccc3c(c2)OCCO3)cc1 (centres undefined),-7.5% (inactive)
4,CCN(CC(=O)Nc1ccc(NC(C)=O)cc1)C(=O)C1COc2ccccc2O1 (centres undefined),-17.6% (inactive)
5,O=C(c1cc(-c2ccccc2)n[nH]1)N1CCc2c([nH]c3ccccc23)C1c1ccccn1 (centres undefined),-14.3% (inactive)
6,CCN(CC(=O)NC1CCS(=O)(=O)C1)S(=O)(=O)c1ccc(F)cc1 (centres undefined),25.9% (inactive)
7,CCOC(=O)NNC1CC(=O)N(c2ccccc2)C1=O (centres undefined),-12% (inactive)
8,Cc1ccc(S(=O)(=O)N2CCN(c3ccnc4cc(Cl)ccc34)CC2)cc1,16.3% (inactive)
9,Cc1nc2ccc(S(=O)(=O)Nc3cccc(-c4nc5cccnc5s4)c3C)cc2s1,-33.3% (inactive)
10,O=C(Nc1ccc(C(=O)O)cc1)Nc1cccc([N+](=O)[O-])c1,-12.4% (inactive)
11,CCN(CCCNC(=O)CN1C(=O)COc2ccccc21)c1cccc(C)c1,14.9% (inactive)
12,S=C(Nc1ccccc1)N1CCN(c2ccccn2)CC1,-29.8% (inactive)
13,CN(C)c1ccc(/C=C/c2c([N+](=O)[O-])c(=O)n(C)c(=O)n2C)cc1,-9.1% (inactive)
14,Cc1ccc(-n2[nH]c(=O)c3cccnc32)cc1,4.2% (inactive)
15,CCN1CCN(C(=O)c2ccc3c(c2)N(Cc2ccc(C)cc2)CCS3)CC1,-18.4% (inactive)
16,COc1cccc2c1OCC(C(=O)O)C2 (centres undefined),-26.7% (inactive)
17,O=C(Nc1cccc(Cl)c1)N(Cc1nc2ccccc2c(=O)[nH]1)Cc1cccs1,-26.5% (inactive)
18,CCCCC(=O)Nc1ncc([N+](=O)[O-])s1,-10.8% (inactive)
19,COc1ccc(-c2noc(C3CCCN(C(=O)c4cccc(F)c4)C3)n2)cc1 (centres undefined),-12.2% (inactive)
20,O=C(CCC(=O)OCC(=O)c1ccc(Br)cc1)NC1CCCCC1,-4.2% (inactive)
21,C=CCN=C1NN=C(c2cc(C)n(CCOC)c2C)CS1,88.5% (active)
22,Cc1nc2ccccn2c1C(=O)N=Nc1c(O)n(CCC(C)C)c2ccccc12,92% (active)
23,COc1ccc(C)cc1-n1nc2ccccc2n1,-40% (inactive)
24,Cc1ccc2nc(NC(=O)c3ccccn3)sc2c1,109% (active)
